Assay outcomes deposited in PubChem BioAssay by National Center for Advancing Translational Sciences (NCATS).
JMJD2A Tudor inh: qHTS Assay for Inhibitors of JMJD2A-Tudor Domain. Lysine-specific demethylase 4A (Homo sapiens), O75164. AlphaScreen JMJD2A-Tudor / H3K4me3 peptide binding. Potency, µM (series often up to 114 µM), without a hit: at the highest dose activity change, negative = inhibition, actives largely listed as inhibitors. actives 4.4% (n = 390,000). AID 504339, 2011; note: % is set by controls: 0 for no effect and ±100 for the full control effect; nearly all actives have a fitted effect of over 50% in size
G9a inh: qHTS Assay for Inhibitors of Histone Lysine Methyltransferase G9a; Histone-lysine N-methyltransferase EHMT2 (Homo sapiens), Q96KQ7; G9a H3K9 monomethylation, AlphaScreen, 2 h; Potency, µM (highest dose often 102 µM), inactives show top-dose activity, negative = inhibition, usual class: inhibitors; actives 8.8% (n = 350,000); note: % is set by controls: 0 for no effect and ±100 for the full control effect; nearly all actives have a fitted effect of over 75% in size
Target sequence (Q96KQ7 913-1193 limits assumed): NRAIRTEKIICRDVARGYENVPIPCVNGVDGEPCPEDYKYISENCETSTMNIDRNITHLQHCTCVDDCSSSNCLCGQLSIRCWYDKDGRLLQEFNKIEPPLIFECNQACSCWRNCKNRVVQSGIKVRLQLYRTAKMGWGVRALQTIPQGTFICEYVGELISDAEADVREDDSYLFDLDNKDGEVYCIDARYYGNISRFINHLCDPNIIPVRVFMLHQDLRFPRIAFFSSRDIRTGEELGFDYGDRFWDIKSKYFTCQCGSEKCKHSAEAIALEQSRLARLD
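G9a (20 nM) preincubated 15 min RT with compounds, then 500 nM biotinylated H3K9 peptide and 20 uM SAM added; 2 h RT reaction. Monomethyl-H3K9 product detected by AlphaScreen with anti-H3K9me1 antibody, streptavidin donor and anti-rabbit IgG acceptor beads.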
HP1b chromo inh: HTS for Inhibitors of HP1-beta Chromodomain Interactions with Methylated Histone Tails; Chromobox protein homolog 1 (Homo sapiens), P83916; actives 0.56% (n = 390,000); AlphaScreen HP1-beta / biotin-H3K9me3 peptide binding; AID 540317, 2011; Potency, µM (titrated, usually from 114 µM), without a hit: at the highest dose activity change, negative = inhibition, most hits filed as inhibitors; note: nearly all actives have a fitted effect of over 70% in size
Target sequence (P83916 whole entry, looked up): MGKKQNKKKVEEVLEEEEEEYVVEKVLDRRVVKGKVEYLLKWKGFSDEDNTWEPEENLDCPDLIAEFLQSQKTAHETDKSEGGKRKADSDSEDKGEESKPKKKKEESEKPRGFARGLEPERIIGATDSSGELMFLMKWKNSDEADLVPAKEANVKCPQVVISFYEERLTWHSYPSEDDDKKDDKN
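Compound inhibition of the preformed complex between 50 nM HP1-beta and 50 nM biotinylated H3K9me3 peptide was read by AlphaScreen. Buffer was PBS pH 7.4 with 0.01% Tween-20. Incubations ran 30 min at room temperature, with 10 ug/mL donor/acceptor beads.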
BAZ2B block: qHTS Assay for Inhibitors of BAZ2B; Bromodomain adjacent to zinc finger domain protein 2B (Homo sapiens), Q9UIF8; AlphaScreen BAZ2B-H3K14Ac peptide displacement; Potency, µM (highest dose often 114 µM), inactives show at the highest dose activity change, negative = inhibition, actives largely listed as inhibitors; actives 4.4% (n = 360,000); AID 504333, 2011; note: % is set by controls: 0 for no effect and ±100 for the full control effect; nearly all actives have a fitted effect of over 60% in size
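AlphaScreen displacement: compounds (up to 110uM) incubated 30 min at room temperature with a preformed 50 nM BAZ2B/50 nM biotinylated H3K14Ac peptide complex in PBS pH 7.4 with Tween-20. Donor and acceptor beads at 10 ug/mL final added, 20 min light-protected before reading.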
Sfp PPTase inh: qHTS Assay for Inhibitors of Bacillus subtilis Sfp phosphopantetheinyl transferase (PPTase); 4'-phosphopantetheinyl transferase ffp (Bacillus subtilis), Q9F4F7; Biochemical Sfp PPTase activity, qHTS; Potency, µM, inactives show largest response in the series, negative = inhibition, hits mostly inhibitors; actives 3.5% (n = 310,000); AID 1490, 2009;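 note: the enzyme is Sfp with the accession as filed and its product quenches rhodamine fluorescence; 0% = enzyme reaction without inhibitor and -100% = no enzyme wells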
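With Hepes-Na pH 7.6 buffer containing 10 mM MgCl2, Sfp (15 nM) modified BHQ-2-YbbR (12.5 uM) using rhodamine-CoA (5 uM). Two reads 30 minutes apart at 525/598 nm yielded each well's rate.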
The depositor's hits bear a star; ? = inconclusive; . = not tested or not shown; [ ] = remark or other dose. This is a sample that favours compounds with a hit; in the whole collection about 12% have one here. Calls come from the whole dose curve; as a rule, active = well fitted curve in the direction sought with a large enough effect; inconclusive = small, poorly fitted or top-dose-only effect, or another doubt; inactive = no such curve, though single readings can be large; an effect the other way counts as inactive or inconclusive. Potency is the fitted concentration of half-maximal effect.

SMILES | JMJD2A Tudor inh | G9a inh | HP1b chromo inh | BAZ2B block | Sfp PPTase inh
COc1ccc(N2CC(C(=O)Nc3nnc(SCC(=O)c4ccccc4)s3)CC2=O)cc1 (stereo not drawn) | -16% | 13µM* | 11% | -2% | 28µM*
COc1cc(O)c(C(CCN2CCCC(C)C2)c2ccc3c(c2)OCO3)c(OC)c1 (stereo not drawn) | -36% | 6%[12.7 µM] | -19% | -29% | 5%
O=c1c2sc3ccccc3c2n(Cc2ccc(F)cc2Cl)c(=O)n1Cc1ccccc1 | -5% | 6%[59 µM] | 17% | 2% | .
O=C(Cn1c(NCCO)nc2ccccc21)c1ccc(F)cc1 | -1% | 14% | 37% | -15% | 9%
Clc1ccc2c(N/N=C/c3cccnc3)ccnc2c1 | -20% | -8% | 4% | -3% | 50µM*
COc1ccc(/C=N/c2c(-c3ccco3)nc3ccccn23)cc1OC | -34% | 71µM* | -6% | ? | -17%
COc1ccc(NC(=O)CN(C)C(=O)CCCN2C(=O)c3cccc4cccc(c34)C2=O)cc1 | -16% | ? | 7% | 10% | .
C=C(C)C(=O)Nc1cccc(C2=NOC3(C2)C[C@@H](C(N)=O)N(C(=O)c2ccc(OC)cc2)C3)c1 (stereo partly drawn) | 2.8µM* | ? | 3.2µM* | 1.8µM* | 13%
CCNc1ccccc1CP(=O)(c1ccccc1)c1ccccc1O (stereo not drawn) | 50µM* | ? | 32µM* | 40µM* | 1.4µM*
Cc1nc(C(N)=O)c(N)n1CCc1ccccc1 | -14% | ? | 18% | -6% | -21%
O=C(O)c1cccc(N2C(=O)c3cc([N+](=O)[O-])cc4cc([N+](=O)[O-])cc(c34)C2=O)c1 | 50µM* | . | ? | 56µM* | -28%
COc1ccc(-n2c(=O)c3sc4ccccc4c3n(CC(=O)N3CCCC3)c2=O)cc1 | -4% | 32%[59 µM] | 47% | 4% | .
O=C1OC(c2ccccc2)(c2ccccc2)c2ccccc21 | 50% | . | 40%[57 µM] | . | .
COc1cc(C(=O)NCC(c2cccnc2)N2CCc3ccccc32)cc(OC)c1OC (stereo not drawn) | -8% | -5%[59 µM] | 19% | 5% | .
COc1ccc(CCNC(=O)C(=O)NCC(c2ccc3c(c2)OCO3)N2CCOCC2)cc1 (stereo not drawn) | 0% | 1%[59 µM] | 29%[57 µM] | -2% | .
COc1ccc(Cc2nc3ccc(C(=O)NCCc4ccc(Cl)cc4)cc3o2)cc1 | -11% | 7%[59 µM] | 17%[57 µM] | -10% | .
O=C(Nc1ccc(Cl)cc1)[C@@H]1[C@@H]2C(=O)N(c3cccc(F)c3)C(=O)[C@@H]2[C@H]2C=CC=NN21 | ? | 8.9µM* | -11% | -28% | -3%
Fc1ccc(-n2cc(-c3ccccc3)c3c(NN4CCOCC4)ncnc32)cc1 | ? | -30%[59 µM] | ? | ? | -15%
CCn1c(-c2nn(C)c(C)c2Cl)n[nH]c1=S | ? | 2.2µM* | 38% | 0% | -3%
COc1ccc(C(OCC(O)CNCCc2ccccc2)c2ccc(OC)cc2)cc1 (stereo not drawn) | 3.5µM* | 6%[0.501 µM] | ? | 32µM* | -27%
CN1C2CCC1/C(=C/c1cccn1C)C(=O)/C2=C\c1cccn1C | 45µM* | ? | ? | 45µM* | ?
O=C(O)c1cc(S(=O)(=O)Nc2ccc3oc(=O)sc3c2)ccc1O | ? | ? | 24% | ? | 40µM*
Cc1cc(NC(=O)CN2CCCC(C)C2)no1 (stereo not drawn) | 2.8µM* | . | 50µM* | 1% | -13%
Cn1cccc1/C=N/n1c(-c2ccc(Cl)cc2)n[nH]c1=S | -16% | ? | 35% | 3% | 3%
Cc1ccc(NC(=O)Cn2c(C)cc(C)c(C#N)c2=O)cc1F | -1% | 18%[59 µM] | 38% | 3% | .
O=C(CSc1nnc(CNC(=O)c2ccccc2)o1)c1ccccc1 | -5% | 18% | 16% | -2% | 11%
COc1ccc(C2CC(=O)Oc3ccc(O)cc32)cc1 (stereo not drawn) | . | 35µM* | . | . | ?
COc1ccc(N2CC(C(=O)Nc3nnc(SCc4ccccn4)s3)CC2=O)cc1 (stereo not drawn) | -15% | 50µM* | 22% | -6% | -14%
